In all, about 330,000 compounds went through this assay and about 940 (0.28%) were called active. The full list was thinned out, with actives kept by preference. Unmarked numbers belong to inactive results. No stated cut-off is given here; in the data, active means inhibition above about 12%; inactive means the rest.

The term inhibition denotes the relative decrease from the control value, in per cent.

The assay in a line: growth inhibition of E. coli expressing H. pylori AddAB, primary screen, AddAB inhibitor project, absorbance (AID 435030).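 Further: 0% = vehicle wells of infected cells.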 Particulars: at 11.9 µM, hits give high values.
With `O=C(Nc1cccnc1Cl)c1cc(-c2ccccc2O)on1`, the inhibition is 3.57%. As for `Cc1cc([N+](=O)[O-])nn1CC(=O)Nc1ccc(Cc2ccncc2)cc1`, the inhibition is -1.17%. As for `O=C(NCc1ccco1)c1ccc([N+](=O)[O-])cc1Cl`, the inhibition was 0%. Regarding `CCCc1nnc(SCC(=O)Nc2ccc(C(=O)OCC)cc2)o1`, the inhibition was 2.66%. For `Cc1cccc(NC(=O)c2ccc([N+](=O)[O-])o2)c1` the value was 38.2% (active).

As for `COc1ccccc1CNC(=O)Cn1c(=O)oc2cc(Cl)ccc21`, the inhibition is 4.32%. Turning to `O=C(Cn1c(=O)sc2ccccc21)Nc1nc2c(s1)CCCC2`, the inhibition is 12.5% (active). `O=c1oc2c(Cl)cc(Cl)cc2cc1-c1nnc(Nc2ccccc2F)s1`: the inhibition was -1.06%. In the case of `CC(=O)N(O)CCCCCNC(=O)CCC(=O)N(O)CCCCCNC(=O)CCC(=O)N(O)CCCCCNC(=O)CCC(=O)O` it was 22% (active).

For the compound `C=C1CCN([C@H](C(=O)NCc2cc(OC)c(OC)c(OC)c2)C(C)C)S(=O)(=O)c2ccccc21`, the inhibition is 0.6%.

Consider `CC(=O)NC(=S)Nc1ccc(NC(=S)NC(=O)c2ccc([N+](=O)[O-])cc2)cc1`, for which the inhibition is -0.43%. Take `CCCC(=O)OCC(=O)Nc1cc(Cl)ccc1[N+](=O)[O-]`: the inhibition was 0.77%.

With `Cc1cnc(NC(=O)c2ccccn2)s1`, the inhibition is -4.66%. On to `CC(C)(C)NC(=O)COC(=O)c1cc(Br)ccc1Cl`, for which the inhibition is 1.15%.

Take `O=C(c1n[nH]c2c1CCC2)N1CCCC(Nc2cccc(F)c2)C1` (stereo unspecified): the inhibition was 2.86%. In the case of `O=C(Nc1cccc(S(=O)(=O)N2CCOCC2)c1)C12CC3CC(CC(C3)C1)C2` it was 0.82%; in that of `Cc1ccc(S(=O)(=O)N2[C@@H](c3cccc4ccccc34)C(C(=O)O)=C[C@H]2C(C)(C)C)cc1`, -0.17%. In the case of `CN(C)[C@@H]1C(=O)C(C(N)=O)=C(O)[C@@]2(O)C(=O)C3=C(O)c4c(O)ccc(Cl)c4[C@@H](O)[C@H]3C[C@@H]12` it was 100% (active). Consider `CCCCNC(=O)c1cn(CC)c2cc(N3CCN(C(=O)c4ccco4)CC3)c(F)cc2c1=O`, for which the inhibition was 11.8%. Turning to `CC1CCCC(C)N1C(=O)CN1CCN(c2nc(-c3ccc(F)cc3)cs2)CC1` (stereo unspecified), the inhibition was 1.81%. In the case of `C=CCNC(=O)c1csc(-c2ccccc2)n1` it was 0.48%; in that of `C=CC(=O)OCCOCCOCCOCCOC(=O)C=C`, -0.85%; in that of `Nc1nonc1-n1nnc(C(=O)N/N=C/c2cc(Br)ccc2O)c1CSC1=NCCS1`, 17.5% (active). In the case of `CCC1CO/C(=C(\C(=C(Cl)Cl)N2CCOCC2)[N+](=O)[O-])N1` (stereo unspecified) it was 0.26%; in that of `COC(=O)C1=C(C)N(C)C(=O)NC1c1ccc([N+](=O)[O-])o1` (stereo unspecified), 3.34%; in that of `CCOc1ccc(C(C)=O)cc1COC(=O)CN1C(=O)NC2(CCCC2)C1=O`, 0.34%. Take `O=C(N/N=C\c1ccc(-c2ccc(Cl)c(Cl)c2)o1)C(=O)N1CCCC1`: the inhibition was -0.96%. For `O=C(NNC(=O)C1C2CCC(C2)C1C(=O)O)c1ccc(Cl)cc1` (stereo unspecified), the inhibition was -0.52%. Consider `O=C1Nc2cc(Cl)c(Cl)cc2N(O)N1c1cc(Cl)cc(Cl)c1`, for which the inhibition is -1%. Regarding `CCOc1ccc(OCC)c(NC(=O)C(NS(=O)(=O)c2ccc3c(c2)oc(=O)n3C)C(C)C)c1` (stereo unspecified), the inhibition is 0.33%. Take `COC(=O)c1oc2ccc(Br)cc2c1NC(C)=O`: the inhibition is -2.24%.

As for `O=C1N[C@H](Cc2ccccc2)C(=O)N[C@H]1Cc1cn(S(=O)(=O)c2ccccc2)c2ccccc12`, the inhibition was 3.88%. For `Cc1ncoc1C(=O)NCCC(c1ccccc1)c1ccccc1` the value was 0.08%; for `O=C1c2ccccc2NC(c2ccc(-c3cccc(Cl)c3)o2)N1O` (stereo unspecified), 21.1% (active). In the case of `CCOc1ccccc1NC(=O)C12CC3CC(C1)CC(c1ccc(C)cc1)(C3)C2`, the inhibition was 78.7% (active). On to `C=C1c2c(Cl)ccc(O)c2C(O)=C2C(=O)[C@]3(O)C(O)=C(C(N)=O)C(=O)[C@@H](N(C)C)[C@@H]3[C@@H](O)C12` (stereo partly specified), for which the inhibition is 103% (active). Regarding `O=C(NCC1CCCO1)/C(=C/c1ccc(Cl)cc1)NC(=O)c1ccccc1` (stereo unspecified), the inhibition was 3.87%. Turning to `CCn1cc(C(=O)NCCO)c(=O)c2cc(F)c(N3CCN(C)CC3)cc21`, the inhibition was 98.8% (active).

In the case of `O=C(CSc1ccc(-c2ccco2)nn1)Nc1cccc(F)c1`, the inhibition was 1.52%.

In the case of `COc1cccc(/C=N/Nc2ncc(C(F)(F)F)cc2Cl)c1O`, the inhibition was 12.5% (active). Turning to `CCCCCCn1cc(C(=O)O)c(=O)c2cc(F)c(N3CCCCC3)cc21`, the inhibition is -1.14%. Regarding `CCC(C)[C@H]1COCCS(=O)(=O)N1Cc1ccc(C)cc1` (stereo partly specified), the inhibition was 2.11%. For `C#CCSc1nnc(-c2sc3ccccc3c2Cl)o1` the value was 1.12%; for `CCn1c(/C=C/c2ccc([N+](=O)[O-])o2)nc2ccccc2c1=O`, 17.8% (active); for `CSCc1ccc(C(=O)Nc2cc(C)cc(C)c2)cc1`, 0.9%. On to `CC(C)C[C@H]1CN=C(Nc2ccccc2)N1CC1CCCCC1`, for which the inhibition is 2.92%. As for `CC(C)(C)SCCSC1=CC(=O)CC(c2ccccc2)C1` (stereo unspecified), the inhibition was 0.25%. For `CC1=C(C(=O)OC2CCCCC2)C(c2cccnc2)n2ncnc2N1` (stereo unspecified) the value was 0%; for `CC1CN(C(=S)Nc2ccccc2F)CC(C)O1` (stereo unspecified), -1.09%; for `COc1ccc(OC)c(NC(=O)C2CCCN2S(=O)(=O)c2cccc3nsnc23)c1` (stereo unspecified), 2.19%. Regarding `O=C(Cc1ccccc1)NNC1CC(=O)N(c2ccc(Br)cc2)C1=O` (stereo unspecified), the inhibition is 0.17%. On to `Oc1ccc(Br)cc1/C=N/Nc1ccccn1`, for which the inhibition is 4.69%. For `Cc1nn(C)c(C)c1Sc1ccccc1N` the value was -0.51%; for `CCOC(=O)c1sc(/N=C/C2=C(O)CC(C)(C)CC2=O)c(C(=O)OCC)c1C`, -0.77%; for `O=C(CCNC(=O)c1ccccc1)NN=Cc1ccc(Br)o1`, -1.39%. Regarding `O=C(CSc1ccc(-c2ccc(-n3cccn3)cc2)nn1)Nc1ccc([N+](=O)[O-])cc1`, the inhibition was 2.04%. For `O=C(NC(=O)N1CCSCC1)c1c(Cl)cccc1Cl` the value was 1.83%; for `O=C(Nc1ccc(Br)cn1)c1ccc([N+](=O)[O-])cc1Cl`, -0.17%; for `Cc1occc(=O)c1OCc1c(Cl)cccc1Cl`, -0.74%. For `CCOc1ccc(C(C)=O)cc1COC(=O)CNC(=O)c1cccs1` the value was 3.06%. Consider `Nc1nonc1-n1nnc(C(=O)N/N=C/c2c[nH]c3ccccc23)c1-c1ccccc1`, for which the inhibition was 0.34%.

As for `COc1ccc(C(=O)c2c(C)c(CCC#N)n3ccccc23)c(OC)c1`, the inhibition was 4.64%.

`CN1CCN(c2cc3c(cc2F)c(=O)c(C(=O)O)cn3CCF)CC1`: the inhibition is 98.6% (active).

As for `Cc1cc(OC(C)C(=O)Nc2ccc(S(=O)(=O)Nc3onc(C)c3C)cc2)cc(C)c1Cl` (stereo unspecified), the inhibition was -1.11%. `Cc1nc2ccccc2nc(=O)c1NNc1ccc([N+](=O)[O-])cc1`: the inhibition is 0.52%. Take `CCCCNC(=O)C1(c2ccc(OC)cc2)CCOCC1`: the inhibition is 0.97%.

Regarding `O=C(NC(Cc1ccccc1)C(=O)O)/C(=C\c1ccccc1)NC(=O)c1ccco1` (stereo unspecified), the inhibition was 0.08%. In the case of `COc1cccc(OC)c1CN(C)C(=O)c1cnccc1C(F)(F)F` it was 3.15%; in that of `O=C(c1nnc(-c2ccc(Cl)cc2)o1)C1CCCC1`, 0.77%; in that of `CCn1c(=O)c([N+](=O)[O-])c(NCc2ccc3c(c2)OCO3)c2ccccc21`, -0.08%. In the case of `O=C(OCC(=O)c1cccs1)C1=COCCO1`, the inhibition is 3.94%.

For `Cc1ccc(O)c(NC(=O)c2cc(-c3ccco3)on2)c1`, the inhibition is 2.66%. As to `Cc1ccc(COc2ccc(C(=O)NN)cc2)cc1`, the inhibition was 3%. Turning to `O=C(CCS(=O)(=O)c1ccccc1)Nc1nc2c(s1)CCCC2`, the inhibition is -2.56%.

Take `Cc1nnc(NC2=NCCCCC2)o1`: the inhibition is 0.25%. For `Brc1ccc(CN2CC[C@H]3C=CCc4cccc(c43)C2)cc1` the value was 4.02%; for `COC(=O)C1(C)NC(c2ccc(F)cc2)C2C(=O)N(c3ccccc3)C(=O)C21` (stereo unspecified), 1.16%; for `CCn1cc(CN2CCN(CC(C)(C)C)C(CCO)C2)c2ccccc21` (stereo unspecified), -1.04%. On to `CC(=O)NN1C(=O)c2ccccc2NC1c1ccccc1` (stereo unspecified), for which the inhibition was 0.33%. As for `Brc1cnc(N2CCCC2)nc1N1CCCCC1`, the inhibition was 2.22%. Consider `COc1ccccc1NC(=S)N1CCN(c2ccc(F)cc2)CC1`, for which the inhibition is -2.49%. Regarding `CCNc1nc(NC(C)C)nc(N2CC(=O)N(CC(=O)OCC)C2=N)n1`, the inhibition is -0.43%. In the case of `COc1ccc(CNC(=O)CN(Cc2ccc(Cl)cc2)S(C)(=O)=O)cc1` it was 3.57%. Turning to `COc1ccccc1NC(=O)C1=C(C)Nc2ncnn2C1c1ccc(C)o1` (stereo unspecified), the inhibition is -0.48%. Turning to `O=C(NCC#CCSc1nnc(-c2cccc3ccccc23)o1)c1cccs1`, the inhibition is 12.4% (active). `Cc1nnc(SCC2=C(C(=O)O)N3C(=O)C(NC(=O)Cn4nc(C)c(Cl)c4C)C3SC2)s1` (stereo unspecified): the inhibition was -3.23%. As for `CNc1ccc(SC#N)cc1`, the inhibition was 3.2%. On to `O=C(Nc1ccc(Br)cn1)c1ccc([N+](=O)[O-])o1`, for which the inhibition was 97.7% (active).

With `COC(=O)N/N=C/c1cn(CCCOc2ccc(C)cc2)c2ccccc12`, the inhibition is 3.22%. For `CCOC(=O)c1ccc(NC(=O)Cn2cnc3cc(C)c(C)cc32)cc1` the value was 21% (active); for `CC(Sc1nnc(Cc2ccc([N+](=O)[O-])cc2)o1)C(N)=O` (stereo unspecified), 2.62%. In the case of `O=C(NCC1CCCO1)C(C(=O)c1ccccc1)n1cc(Cl)ccc1=O` (stereo unspecified), the inhibition is 99.8% (active).

On to `O=C(Cc1c(F)cccc1Cl)Nc1ncc([N+](=O)[O-])s1`, for which the inhibition was 5.83%. Regarding `O=C(Nc1ccc2c(c1)CCC2)c1ccc(Br)s1`, the inhibition was 0.08%. Turning to `Cc1cn(C2C=CC(CO)O2)c(=O)[nH]c1=O` (stereo unspecified), the inhibition is 20.5% (active).

With `CCOc1ccccc1NC(=O)COc1ccc(S(=O)(=O)N2CCCC2)cc1`, the inhibition is 2.68%.

The values above are taken from PubChem BioAssay AID435030 (The Scripps Research Institute Molecular Screening Center, 2010).
